Experimental data: the supplement of paper PMC12645437, “Orthogonal IMiD-Degron Pairs Induce Selective Protein Degradation in Cells” (ACS Chemical Biology, 2025)
Whole data set: some 8,300 sequences, median “log2 fold change of degron read counts, EGFP-low vs EGFP+ sorted cells (limma voom), compound-induced degradation” near -1.1, cut for the highest 2% near 3.2. Shown is part of a subset that was picked to be rich in the highest values.

Target: T1, CRBN, Q96SW2
T1 chain: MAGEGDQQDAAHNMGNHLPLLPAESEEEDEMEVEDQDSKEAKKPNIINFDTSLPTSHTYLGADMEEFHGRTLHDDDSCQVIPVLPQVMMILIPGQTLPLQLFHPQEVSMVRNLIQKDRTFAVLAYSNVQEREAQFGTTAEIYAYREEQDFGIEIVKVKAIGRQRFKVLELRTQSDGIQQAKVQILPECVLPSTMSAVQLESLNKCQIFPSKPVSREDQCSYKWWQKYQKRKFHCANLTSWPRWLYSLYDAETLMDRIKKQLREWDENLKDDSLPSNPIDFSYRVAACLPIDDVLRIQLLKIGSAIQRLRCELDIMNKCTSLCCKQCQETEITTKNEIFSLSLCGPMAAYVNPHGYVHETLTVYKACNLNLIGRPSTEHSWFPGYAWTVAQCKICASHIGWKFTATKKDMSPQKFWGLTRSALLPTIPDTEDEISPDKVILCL
Assay: log2 fold change of degron read counts, EGFP-low vs EGFP+ sorted cells (limma voom), compound-induced degradation; higher = more compound-induced degradation of the degron-EGFP fusion; degrons are variants of IKZF1/3 zinc finger 2; compound dose not given here
Conditions: Jurkat, 18 h

[1] = compound: compound 19 (5-tert-butyl-thalidomide)
[2] = compound: compound 22 (5-morpholino-thalidomide)
[3] = compound: compound 33 (diphenyl IMiD analogue)
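Note: pooled lentiviral library of zinc finger degron-EGFP fusions in mCherry-positive Jurkat cells, FACS-sorted after compound exposure, with degron abundance counted by next-generation sequencing.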

FCCPQCGAHFTQKGNLLRHIKL [46F_47C_49P_50Q_52G_53A_54H_55F_67L_, Q9UKT9]
log2 fold change of degron read counts [1]: -1.46
log2 fold change of degron read counts [2]: -2.19
log2 fold change of degron read counts [3]: -0.412
log2 fold change of degron read counts (compound: thalidomide): -1.42

FKCNQCGHPFTQKGNLLRHIKL [46F_47K_49N_50Q_52G_53H_54P_55F_67L_, Q9UKT9]
log2 fold change of degron read counts [1]: -2.61
log2 fold change of degron read counts [2]: -2.63
log2 fold change of degron read counts [3]: -2.72
log2 fold change of degron read counts (compound: thalidomide): -2.3

LKCEICGFTCTQKGNLLRHIKL [46L_47K_49E_50I_52G_53F_54T_55C_67L_, Q9UKT9]
log2 fold change of degron read counts [1]: -1
log2 fold change of degron read counts [2]: -2.29
log2 fold change of degron read counts [3]: -1.73
log2 fold change of degron read counts (compound: thalidomide): 0.124

LDCEICGFTCTQKGNLLRHIKL [46L_47D_49E_50I_52G_53F_54T_55C_67L_, Q9UKT9]
log2 fold change of degron read counts [1]: 0.0603
log2 fold change of degron read counts [2]: -0.828
log2 fold change of degron read counts [3]: -0.732
log2 fold change of degron read counts (compound: thalidomide): 0.278

LTCEICGFTCTQKGNLLRHIKL [46L_47T_49E_50I_52G_53F_54T_55C_67L_, Q9UKT9]
log2 fold change of degron read counts [1]: 1.29
log2 fold change of degron read counts [2]: 2.89
log2 fold change of degron read counts [3]: 2.18
log2 fold change of degron read counts (compound: thalidomide): 3.14

LGCEICGFTCTQKGNLLRHIKL [46L_47G_49E_50I_52G_53F_54T_55C_67L_, Q9UKT9]
log2 fold change of degron read counts [1]: 2.28
log2 fold change of degron read counts [2]: 2.37
log2 fold change of degron read counts [3]: 0.519
log2 fold change of degron read counts (compound: thalidomide): 0.415

LSCEICGFTCTQKGNLLRHIKL [46L_47S_49E_50I_52G_53F_54T_55C_67L_, Q9UKT9]
log2 fold change of degron read counts [1]: 3.05
log2 fold change of degron read counts [2]: 2.87
log2 fold change of degron read counts [3]: 1.94
log2 fold change of degron read counts (compound: thalidomide): 1.96

LMCEICGFTCTQKGNLLRHIKL [46L_47M_49E_50I_52G_53F_54T_55C_67L_, Q9UKT9]
log2 fold change of degron read counts [1]: 0.136
log2 fold change of degron read counts [2]: 1.5
log2 fold change of degron read counts [3]: 3.07
log2 fold change of degron read counts (compound: thalidomide): 2.97

LCCEICGFTCTQKGNLLRHIKL [46L_47C_49E_50I_52G_53F_54T_55C_67L_, Q9UKT9]
log2 fold change of degron read counts [1]: 2.49
log2 fold change of degron read counts [2]: 2.78
log2 fold change of degron read counts [3]: 2.65
log2 fold change of degron read counts (compound: thalidomide): 2.98

LACEICGFTCTQKGNLLRHIKL [46L_47A_49E_50I_52G_53F_54T_55C_67L_, Q9UKT9]
log2 fold change of degron read counts [1]: 3.48
log2 fold change of degron read counts [2]: 3.3
log2 fold change of degron read counts [3]: 1.55
log2 fold change of degron read counts (compound: thalidomide): 1.36

LYCEICGFTCTQKGNLLRHIKL [46L_47Y_49E_50I_52G_53F_54T_55C_67L_, Q9UKT9]
log2 fold change of degron read counts [1]: 3.57
log2 fold change of degron read counts [2]: 3.51
log2 fold change of degron read counts [3]: 3.19
log2 fold change of degron read counts (compound: thalidomide): 2.25

LWCEICGFTCTQKGNLLRHIKL [46L_47W_49E_50I_52G_53F_54T_55C_67L_, Q9UKT9]
log2 fold change of degron read counts [1]: 3.55
log2 fold change of degron read counts [2]: 3.79
log2 fold change of degron read counts [3]: 3.08
log2 fold change of degron read counts (compound: thalidomide): 1.83

LQCEICGFTCTQKGNLLRHIKL [46L_47Q_49E_50I_52G_53F_54T_55C_67L_, Q9UKT9]
log2 fold change of degron read counts [1]: 1.59
log2 fold change of degron read counts [2]: 2.54
log2 fold change of degron read counts [3]: 2.34
log2 fold change of degron read counts (compound: thalidomide): 3.65

LLCEICGFTCTQKGNLLRHIKL [46L_47L_49E_50I_52G_53F_54T_55C_67L_, Q9UKT9]
log2 fold change of degron read counts [1]: 0.0109
log2 fold change of degron read counts [2]: -0.207
log2 fold change of degron read counts [3]: 1.27
log2 fold change of degron read counts (compound: thalidomide): 2.65

LVCEICGFTCTQKGNLLRHIKL [46L_47V_49E_50I_52G_53F_54T_55C_67L_, Q9UKT9]
log2 fold change of degron read counts [1]: 1.83
log2 fold change of degron read counts [2]: 2.47
log2 fold change of degron read counts [3]: 2.5
log2 fold change of degron read counts (compound: thalidomide): 3.21

FECPICGRSFTQKGNLLRHIKL [46F_47E_49P_50I_52G_53R_54S_55F_67L_, Q9UKT9]
log2 fold change of degron read counts [1]: -1.57
log2 fold change of degron read counts [2]: -1.84
log2 fold change of degron read counts [3]: 0.414
log2 fold change of degron read counts (compound: thalidomide): 1.14

FFCSVCGHNFTQKGNLLRHIKL [46F_47F_49S_50V_52G_53H_54N_55F_67L_, Q9UKT9]
log2 fold change of degron read counts [1]: -2.16
log2 fold change of degron read counts [2]: -2.66
log2 fold change of degron read counts [3]: -2.79
log2 fold change of degron read counts (compound: thalidomide): -2.23

FCCNQCGRRFTQKGNLLRHIKL [46F_47C_49N_50Q_52G_53R_54R_55F_67L_, Q9UKT9]
log2 fold change of degron read counts [1]: -2.5
log2 fold change of degron read counts [2]: -2.28
log2 fold change of degron read counts [3]: -2.09
log2 fold change of degron read counts (compound: thalidomide): -1.82

LRCEICGFNCTQKGNLLRHIKL [46L_47R_49E_50I_52G_53F_54N_55C_67L_, Q9UKT9]
log2 fold change of degron read counts [1]: -1.42
log2 fold change of degron read counts [2]: -1.56
log2 fold change of degron read counts [3]: -0.0516
log2 fold change of degron read counts (compound: thalidomide): 0.0396

FGCNQCGRIFTQKGNLLRHIKL [46F_47G_49N_50Q_52G_53R_54I_55F_67L_, Q9UKT9]
log2 fold change of degron read counts [1]: -1.52
log2 fold change of degron read counts [2]: -1.65
log2 fold change of degron read counts [3]: -1.94
log2 fold change of degron read counts (compound: thalidomide): -1.45

FECNQCGRHFTQKGNLLRHIKL [46F_47E_49N_50Q_52G_53R_54H_55F_67L_, Q9UKT9]
log2 fold change of degron read counts [1]: -2.89
log2 fold change of degron read counts [2]: -3.21
log2 fold change of degron read counts [3]: -3.78
log2 fold change of degron read counts (compound: thalidomide): -2.98

FSCNQCGRTFTQKGNLLRHIKL [46F_47S_49N_50Q_52G_53R_54T_55F_67L_, Q9UKT9]
log2 fold change of degron read counts [1]: -2.51
log2 fold change of degron read counts [2]: -2.59
log2 fold change of degron read counts [3]: -2.31
log2 fold change of degron read counts (compound: thalidomide): -2.34

FHCEICGRSFTQKGNLLRHIKL [46F_47H_49E_50I_52G_53R_54S_55F_67L_, Q9UKT9]
log2 fold change of degron read counts [1]: -1.49
log2 fold change of degron read counts [2]: -1.82
log2 fold change of degron read counts [3]: -0.909
log2 fold change of degron read counts (compound: thalidomide): -2.11

FDCPICGALFTQKGNLLRHIKL [46F_47D_49P_50I_52G_53A_54L_55F_67L_, Q9UKT9]
log2 fold change of degron read counts [1]: -0.924
log2 fold change of degron read counts [2]: -0.888
log2 fold change of degron read counts [3]: 1.62
log2 fold change of degron read counts (compound: thalidomide): 0.905

LHCEICGFTCTQKGNLLRHIKL [46L_47H_49E_50I_52G_53F_54T_55C_67L_, Q9UKT9]
log2 fold change of degron read counts [1]: 2.89
log2 fold change of degron read counts [2]: 2.93
log2 fold change of degron read counts [3]: 2.43
log2 fold change of degron read counts (compound: thalidomide): 2.43

LFCEICGFTCTQKGNLLRHIKL [46L_47F_49E_50I_52G_53F_54T_55C_67L_, Q9UKT9]
log2 fold change of degron read counts [1]: 3.64
log2 fold change of degron read counts [2]: 3.67
log2 fold change of degron read counts [3]: 2.59
log2 fold change of degron read counts (compound: thalidomide): 2.56

LNCEICGFTCTQKGNLLRHIKL [46L_47N_49E_50I_52G_53F_54T_55C_67L_, Q9UKT9]
log2 fold change of degron read counts [1]: 1.73
log2 fold change of degron read counts [2]: 0.624
log2 fold change of degron read counts [3]: -0.0341
log2 fold change of degron read counts (compound: thalidomide): 0.396

FQCNQCGHNFTQKGNLLRHIKL [46F_47Q_49N_50Q_52G_53H_54N_55F_67L_, Q9UKT9]
log2 fold change of degron read counts [1]: -2.53
log2 fold change of degron read counts [2]: -2.33
log2 fold change of degron read counts [3]: -2.93
log2 fold change of degron read counts (compound: thalidomide): -2.77
